HepG2 viability – qHTS for Inhibitors of TGF-b: Cytotox Counterscreen | actives 0.76% (n = 410,000) | Potency, µM (series often up to 46.1 µM), inactives show at the highest dose activity change, negative = cytotoxicity, most hits filed as cytotoxic | HepG2 CAGA-GFP viability, ATP luminescence, 18 h; note: potency is the fitted concentration of half-maximal effect
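HepG2 CAGA-GFP cells (1000/well, DMEM with 1% FBS) received compound, then TGF-beta at 500 pg/mL final, and were incubated 18 hours at 37 degrees C. Viability was read by CellTiter-Glo luminescence. Media-only wells were set as complete cell-killing and DMSO as no toxicity.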
TGFb SMAD3 inh – qHTS for Inhibitors of TGF-b | actives 1.2% (n = 410,000) | Potency, µM (titrated, usually from 46.1 µM), inactives show at the top dose activity, negative = inhibition, hits mostly inhibitors | HepG2 CAGA-GFP TGF-b/SMAD3 reporter, GFP fluorescence, 18 h; TGF-beta stimulated, 500 pg/mL final; note: potency is the fitted concentration of half-maximal effect; % is set by controls: 0 for no effect and ±100 for the full control effect; nearly all actives have a fitted effect of over 65% in size
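Per well, imaged GFP fluorescence of HEPG2 CAGA-GFP cells gives the signal; cells get compound, then TGF-beta (500 pg/mL final), 18 h at 37 degrees C; %Activity versus -TGF-beta and +DMSO controls.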
DT40 TDP1 CPT – qHTS for Inhibitors of human tyrosyl-DNA phosphodiesterase 1 (TDP1): qHTS in cells in presence of CPT. Potency, µM (highest dose often 46.2 µM), for the others: at the top dose activity change, negative = growth inhibition, hits mostly inhibitors. chicken DT40 Tdp1-/-;hTDP1 cells + 20 nM CPT, ATP luminescence, 48 h. actives 12% (n = 420,000). AID 686979, 2013; note: potency is the fitted concentration of half-maximal effect; % is set by controls: 0 for no effect and ±100 for the full control effect; nearly all actives have a fitted effect of over 55% in size
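Chicken DT40 Tdp1-/- cells stably complemented with human TDP1 were seeded at 400 cells/well in medium containing 20 nM camptothecin, exposed to pin-transferred compounds, and grown at 37 °C for at least 48 hr. Viability was read as ATP luminescence.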
DT40 TDP1 no CPT – qHTS for Inhibitors of human tyrosyl-DNA phosphodiesterase 1 (TDP1): qHTS in cells in absence of CPT | Potency, µM (top dose mostly 46.2 µM), without a hit: top-dose activity change, negative = growth inhibition, usual class: inhibitors | actives 15% (n = 420,000) | DT40 Tdp1-/- hTDP1 cells, no CPT, ATP luminescence, 48 h; note: potency is the fitted concentration of half-maximal effect; % is set by controls: 0 for no effect and ±100 for the full control effect; nearly all actives have a fitted effect of over 55% in size
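Readout: luminescence from CellTiter-Glo after 30 min in the dark at RT. Cells: DT40 Tdp1-/- with stable hTDP1, 400/well. Exposure: compounds alone, ≥48 hr, 37 °C.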
ASM inhibitor – Inhibitors of Secretory Acid Sphingomyelinase (S-ASM): qHTS. actives 0.006% (n = 340,000). Sphingomyelin phosphodiesterase (Homo sapiens), P17405. Potency, µM (titrated, usually from 57.5 µM), for the others: at the top dose activity change, negative = inhibition, most hits filed as inhibitors. placental ASM, HMU-PC fluorogenic substrate, 60 min; note: potency is the fitted concentration of half-maximal effect
Target sequence (P17405 47-631 limits assumed): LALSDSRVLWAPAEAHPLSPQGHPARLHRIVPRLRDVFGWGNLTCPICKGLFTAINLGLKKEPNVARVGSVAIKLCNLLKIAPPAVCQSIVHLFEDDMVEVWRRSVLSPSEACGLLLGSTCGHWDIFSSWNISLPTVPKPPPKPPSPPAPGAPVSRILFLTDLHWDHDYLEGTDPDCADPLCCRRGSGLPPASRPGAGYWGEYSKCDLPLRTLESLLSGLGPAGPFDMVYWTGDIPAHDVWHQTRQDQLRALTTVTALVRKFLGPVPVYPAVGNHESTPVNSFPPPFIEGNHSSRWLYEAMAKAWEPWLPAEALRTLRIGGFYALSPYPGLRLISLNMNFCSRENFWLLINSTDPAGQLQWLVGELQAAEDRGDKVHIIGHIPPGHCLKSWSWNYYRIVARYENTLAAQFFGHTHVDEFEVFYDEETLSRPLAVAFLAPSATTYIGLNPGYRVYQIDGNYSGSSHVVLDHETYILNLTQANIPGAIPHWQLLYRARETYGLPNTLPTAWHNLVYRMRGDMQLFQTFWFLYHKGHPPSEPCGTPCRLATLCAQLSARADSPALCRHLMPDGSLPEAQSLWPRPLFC
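Fluorescence read-out (Ex 386 nm, Em 447 nm) after stopping the reaction at pH 10. Enzyme: ASM from human placenta; substrate HMU-PC0, 9 uM final; 60 min, 37 °C. Compound preincubation 10 min, ambient temperature.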
IL-1B inflam inh – qHTS for Inhibitors of Inflammasome Signaling: IL-1-beta AlphaLISA Primary Screen | actives 4.7% (n = 360,000) | THP-1 LPS/ATP IL-1B secretion, AlphaLISA, 16 h; stronger effect = lower value | activity change, % at 57.5 µM | AID 743279, 2014; in the data active = activity change below about -50%; inconclusive = mostly about -30% to -49%; note: % is set by controls: 0 for no effect and ±100 for the full control effect
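THP-1 cells pretreated 1 hr with compounds (up to 57.5 uM final), then stimulated with LPS (250 ng/mL final) plus ATP (1.25 mM final); secreted IL-1B measured by AlphaLISA after 16 hr, decreased signal indicating inhibition.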
Starred values were filed as active, the others as inactive; i = inactive; ? = inconclusive; . = no result given. This is a sample that favours compounds with a hit; in the whole collection about 19% have one here. Unless noted, calls come from the whole dose curve; as a rule, active = well fitted curve in the direction sought with a large enough effect; inconclusive = small, poorly fitted or top-dose-only effect, or another doubt; inactive = no such curve, though single readings can be large; an effect the other way counts as inactive or inconclusive.

SMILES | HepG2 viability | TGFb SMAD3 inh | DT40 TDP1 CPT | DT40 TDP1 no CPT | ASM inhibitor | IL-1B inflam inh
CC(NCC(=O)Nc1cc(S(=O)(=O)N2CCOCC2)ccc1Cl)c1ccc(Cl)cc1Cl (stereo unspecified) | -4% | ? | ? | 23µM* | -8% | -52*
CCCCC(=O)Nc1ccc(N2CCN(c3ccc(F)cc3)CC2)cc1 | 8% | 0% | 7% | 1% | 19% | 11
CN(C)c1ccc(NC(=O)Nc2ccc3c(c2)c(=O)n(C)n3Cc2ccccc2)cc1 | -15% | -2% | 23µM* | 16µM* | . | -10
Cc1ccc(OCCn2cc(C(=S)N3CCCC3)c3ccccc32)cc1C | 16µM* | -18% | 8.2µM* | 4.1µM* | -3% | -15
O=C(NC(=S)NCCC1=CCCCC1)c1ccc(Br)o1 | -12% | -17% | ? | -26% | -4% | -7
CCS(=O)(=O)c1nc(S(=O)(=O)c2ccc(C)cc2)c(NCCCOC)s1 | -14% | 2% | -24% | ? | . | .
O=C(NC1CCCC1)c1ccc(COc2ccccc2Br)o1 | -18% | -3% | ? | ? | -5% | -5
O=C(/C=C(\O)c1ccccc1)c1ccccc1O | . | . | 16µM* | 8.2µM* | . | .
COc1ccc2c(C#N)c3ccccn3c2c1 | 7% | -12% | ? | 23µM* | 197% | -9
O=C(Nc1cc(Br)ccc1O)c1cnn2c(C(F)F)cc(C3CC3)nc12 | -3% | -20% | -13% | 16µM* | -2% | 6
COc1cc(NS(=O)(=O)c2ccc3[nH]c4c(c3c2)CCCC4)cc(OC)c1OC | -45% | ? | 0.92µM* | 0.58µM* | . | .
Cc1ccc2c(c1)c1c(n2CCc2ccc(C)nc2)CCN(C)C1 | 4% | 5% | . | . | 12% | .
COc1ccc(CNC(=O)C/C(C)=N/NC(=O)COc2ccc(C)cc2Br)cc1 | -1% | ? | 2.3µM* | 3.7µM* | -1% | 57
Cc1cccc(OCC(=O)NCC(=O)N/N=C/c2cc(Br)cc(Br)c2O)c1 | -15% | -4% | ? | ? | 349% | 97
COc1ccc(N2CC(O)=C(c3nc(-c4ccc(F)cc4)cs3)C2=N)cc1Cl | -5% | 8% | ? | ? | -17% | 12
CC(C)c1ccc(NC(=O)c2cccc(Br)c2)cc1 | -25% | 2% | -26% | ? | -1% | -52*
Nc1ccc2nn(-c3cccc4ccccc34)nc2c1 | -2% | 0% | 12µM* | 16µM* | 289% | 12
CCOC(=O)C1(CCOc2ccccc2)CCN(Cc2ccc(F)c(OC)c2)CC1 | -50% | ? | ? | 6.5µM* | 2% | -88*
Cc1cccc(Cc2cnc(NC(=O)c3ccc(C)o3)s2)c1 | 4% | 6% | ? | ? | -2% | -13
Cc1c(NC(=O)COC(=O)/C=C/c2ccc(Cl)cc2)c(=O)n(-c2ccccc2)n1C | 0% | ? | -2% | -19% | -1% | -22
Cc1ccccc1CCN(C(=O)Cn1nnc2ccccc21)C(C(=O)NC(C)(C)C)c1ccsc1 (stereo unspecified) | -12% | ? | 18µM* | 26µM* | -2% | 3
CCOc1ccc(CCn2c3c(c(=O)[nH]c2=O)C(NC(=O)c2cccc(F)c2)(C(F)(F)F)C(=O)N3)cc1OCC (stereo unspecified) | -20% | 1% | 6% | 9% | . | .
COc1ccc(Cl)cc1N(C)C(=O)Cc1noc2ccc(C)cc12 | -19% | -2% | 16µM* | 18µM* | . | .
C[C@H]1CN([C@@H](C)CO)S(=O)(=O)c2ccc(Br)cc2O[C@@H]1CN(C)C(=O)Nc1ccc2c(c1)OCO2 | -12% | -12% | 3% | -29% | . | -23
O=C(Nc1ccc(-c2cn3cccnc3n2)cc1)c1ccccc1F | -25% | ? | ? | 16µM* | . | .
SMILES | HepG2 viability | TGFb SMAD3 inh | DT40 TDP1 CPT | DT40 TDP1 no CPT | ASM inhibitor | IL-1B inflam inh
CCC(C)c1ccc(O)c(NC(=S)NC(=O)c2cccs2)c1 (stereo unspecified) | -105% | ? | 13µM* | 23µM* | . | 2
COC(=O)c1ccc2c(c1O)C(=O)c1ccccc1C2=O | -35% | -13% | 23µM* | 21µM* | -6% | ?
N#CC(CCc1ccc([N+](=O)[O-])cc1)(CCc1ccc([N+](=O)[O-])cc1)C(N)=O | -12% | -9% | 23µM* | 13µM* | 0% | 0
Cc1ccc(NC(=O)C2(C)CCN2C(=O)Cc2ccccc2)cc1C (stereo unspecified) | 2% | 4% | ? | 16µM* | . | 9
N#C/C(=C(/O)c1ccco1)c1nc2ccccc2[nH]1 | 1% | -18% | -11% | -17% | -1% | 3
CCOc1ccc2oc(=O)cc(CN3CCN(C(=O)c4ccc(Cl)cc4)CC3)c2c1 | -25% | ? | ? | 21µM* | . | .
COc1ccccc1S(=O)Cc1ccc(C(=O)NCc2ccccc2Cl)o1 (stereo unspecified) | -15% | -9% | 16µM* | ? | 2% | -26
CC(=O)N(C(C)=O)N1C(=O)/C(=C/c2ccc(Cl)cc2)SC1=S | -36% | 16µM* | ? | ? | -13% | 0
COc1cnc(N(C)C)nc1Sc1ccc(Cl)cc1 | -11% | 6% | -30% | -11% | 47% | 21
CC(C)NC(=O)Cn1ccc2cc(S(=O)(=O)N3CCCCCC3)ccc21 | -9% | -22% | ? | ? | . | .
CCOC(=O)c1cc2c(=O)n3ccccc3nc2n(Cc2ccco2)c1=NC(=O)c1ccc(C(C)(C)C)cc1 | 5% | 3% | -13% | -27% | . | .
CCc1nc(Nc2ccc(OC)cc2OC)c2oc3ccccc3c2n1 | -29% | -20% | 7.3µM* | 21µM* | 8% | -12
COC(=O)N1CCC2(CC1)CCN(c1ccncc1)CC2 | . | . | 7.3µM* | 16µM* | . | .
CC1(Cc2cccc(F)c2)C(=O)Nc2ccc(OC(F)(F)F)cc21 (stereo unspecified) | -67% | ? | ? | ? | . | -8

Screening data from PubChem.
